Our source for the composite z-score and z-score values is PubChem BioAssay.

Where “and” joins values, the source holds several entries; their conditions need not be identical. Equal values may be shown once. Calls of active or inactive are those of the source.

Assay [1] can be described thus: small molecules captured by biotinylated probe aFSTL3 – biochemical, small-molecule microarray, fluorescence 635/667, stem cell growth factor project, primary screen (AID 1064).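 Note: measures binding of the biotinylated anti-FSTL3 antibody to printed compounds.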 To be noted: higher = more signal.
The nature of assay [2]: binders from COS7 lysate, DM2A8 probe, primary screen, torsin A project, cell lysate, small-molecule microarray, fluorescence 635/667 (AID 1065). The conditions noted are these: higher = more signal, COS7 lysate expressing mutant human TOR1A.
A short description of assay [3]: small molecules captured by biotinylated probe aFGF2 – biochemical, small-molecule microarray, fluorescence 635/667, stem cell growth factor project, primary screen (AID 1067).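 Note: measures binding of biotinylated aFGF2 protein to printed compounds on slides; z-score merges feature fluorescence and signal-to-noise across triplicate slides.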 The conditions noted are these: higher = more signal.
Assay [4] can be described thus: small molecules captured by biotinylated probe aFGF10 – biochemical, small-molecule microarray, fluorescence 635/667, stem cell growth factor project, primary screen (AID 1071).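 Note: score merges 667 nm spot intensity and signal to noise from triplicate slides.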 To be noted: higher = more signal.
Assay [5] concerns the target Neurogenic locus notch homolog protein 2 (Homo sapiens) (UniProt Q04721). The assay can be described thus: small molecules binding Notch2 protein – biochemical, small-molecule microarray, 635 nm fluorescence, stem cell growth factors, primary screen (AID 1073). To be noted: higher = more signal.
Assay [6] concerns the target Pro-neuregulin-1, membrane-bound isoform (Homo sapiens) (UniProt Q02297). The assay can be described thus: small molecules binding neuregulin-1 protein – biochemical, small-molecule microarray, fluorescence 635/667, psychiatric disease protein project, primary screen (AID 1075).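 Note: score combines 667 nm spot fluorescence with signal to noise.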 To be noted: NRG1 binding, 635 nm fluorescence, higher = more signal.
In assay [7] the test system is Neuregulin-1 EGF-like domain. The experiment in a line: small molecules binding NRG1 EGF domain – biochemical, small-molecule microarray, 635 nm fluorescence, primary screen (AID 1081).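 Note: binding of the protein to compounds printed on small-molecule microarray slides.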 The conditions noted are these: higher = more signal.
The nature of assay [8]: FRG1 expression reporter modulators in myotubes – cell-based, C2C12 myotubes, firefly/Renilla luciferase, luminescence, FRG1 inhibition for FSHD, primary screen (AID 1084). The conditions noted are these: FRG1 promoter luciferase, higher = more signal, called active from +8 up or from −8 down.
A short description of assay [9]: small molecules captured by biotinylated probe aFST – biochemical, small-molecule microarray, fluorescence 635/667, stem cell growth factor project, primary screen (AID 1086).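 Note: score merges 667 nm fluorescence with signal-to-noise of each printed compound spot.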 The conditions noted are these: higher = more signal.
Assay [10] is described as follows: binders of probe aHhip on microarray, primary screen, stem cell growth factor project, biochemical, small-molecule microarray, fluorescence 635/667 (AID 1087).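 Note: score merges spot fluorescence at 667nm with spot signal to noise ratio.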 To be noted: higher = more signal.
For assay [11], the system named is PRMT1 (protein arginine N-methyltransferase 1). The experiment in a line: small molecules binding arginine methyltransferase PRMT1 – biochemical, small-molecule microarray, 635 nm fluorescence, primary screen (AID 1088).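 Note: binding of Prmt1 protein to compounds spotted on small-molecule microarray slides.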 The conditions noted are these: higher = more signal.
Assay [12] can be described thus: growth effects on S. cerevisiae YJM789 – YJM789 clinical isolate, OD600, 24 h, basal, primary screen (AID 1089).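 Note: growth of clinical yeast isolate S. cerevisiae YJM 789 seeded 1000 cells per well; test concentration not given here.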 To be noted: higher = more signal, called active from +8 up or from −8 down.
Assay [13] can be described thus: S. pombe growth modifiers, basal conditions – strain 972, OD600, 24 h, no modulator, primary screen (AID 1090).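 Note: basal condition with compound alone and no growth modifier present; test concentration not given here.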 The conditions noted are these: S. pombe 972 growth, higher = more signal, called active from +8 up or from −8 down.
The nature of assay [14]: budding yeast growth modifiers under rapamycin – strain BY4716, OD600, 96 h, primary screen (AID 1091). Note: test concentration not given here. The conditions noted are these: S. cerevisiae BY4716 + rapamycin, higher = more signal, called active from +8 up or from −8 down.
For assay [15], the target named is Torsin-1A-interacting protein 2 (Homo sapiens) (UniProt Q8NFQ8). The assay can be described thus: small molecules binding lysate-expressed LULL1 – cell lysate, human LULL1 lysate, 635/667 nm fluorescence, primary screen (AID 1092).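 Note: probe is lysate of COS7 cells overexpressing human LULL1; score merges per-feature 667 nm fluorescence with signal-to-noise.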 To be noted: small-molecule microarray, hLULL1 lysate binding, 635 nm fluorescence; higher = more signal.
Torsin-1A-interacting protein 2 (Homo sapiens), sequence (Q8NFQ8 whole entry, looked up): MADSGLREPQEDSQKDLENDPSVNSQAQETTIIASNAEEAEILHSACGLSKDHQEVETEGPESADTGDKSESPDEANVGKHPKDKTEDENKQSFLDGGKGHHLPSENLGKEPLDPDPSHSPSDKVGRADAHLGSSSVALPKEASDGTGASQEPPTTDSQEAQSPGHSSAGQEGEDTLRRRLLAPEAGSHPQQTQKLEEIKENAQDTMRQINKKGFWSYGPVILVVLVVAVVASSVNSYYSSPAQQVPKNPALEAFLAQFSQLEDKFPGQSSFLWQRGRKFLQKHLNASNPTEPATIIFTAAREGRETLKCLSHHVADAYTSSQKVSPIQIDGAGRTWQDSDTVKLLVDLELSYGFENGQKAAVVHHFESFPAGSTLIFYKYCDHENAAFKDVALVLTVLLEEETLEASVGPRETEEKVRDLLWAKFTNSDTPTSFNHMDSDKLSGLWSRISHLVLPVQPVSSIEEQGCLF
Assay [16] can be described thus: optical density change of DRC41 E. coli – strain DRC41, OD650, 24 h, E. coli filamentation project, primary screen (AID 1093).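 Note: MC1000 strain lacking acrAB efflux and sulA so SOS filamentation is blocked; test concentration not given here.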 The conditions noted are these: E. coli DRC41 growth, higher = more signal, called active from +8 up or from −8 down.
A short description of assay [17]: probe aLefty2 binding to arrayed compounds – biochemical, biotinylated probe, 635/667 nm fluorescence, primary screen (AID 1094).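 Note: score merges spot fluorescence near 667 nm with spot signal-to-noise ratio.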 To be noted: small-molecule microarray, higher = more signal.
Assay [18] relates to Noggin (protein binding on small-molecule microarray). The assay can be described thus: small molecules binding Noggin protein – biochemical, 635/667 nm fluorescence, primary screen (AID 1095).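 Note: score merges 667 nm feature fluorescence with signal to noise over triplicate slides.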 The conditions noted are these: 635 nm fluorescence, higher = more signal.
Assay [19] has as its target Neurogenic locus notch homolog protein 3 (Homo sapiens) (UniProt Q9UM47). The experiment in a line: small molecules binding NOTCH3 protein – biochemical, 635/667 nm fluorescence, primary screen (AID 1096). The conditions noted are these: small-molecule microarray, 635 nm fluorescence, higher = more signal.
Assay [20] can be described thus: probe aEGFR binding to arrayed compounds – biochemical, biotinylated probe, 635/667 nm fluorescence, primary screen (AID 1097).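 Note: probe is a biotinylated anti-EGFR antibody binding compounds printed on slides; score combines fluorescence near 667 nm and signal to noise of each spot.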 To be noted: small-molecule microarray, higher = more signal.

Pro-neuregulin-1, membrane-bound isoform (Homo sapiens), sequence (Q02297 whole entry, looked up, the tested form may be a part, canonical isoform): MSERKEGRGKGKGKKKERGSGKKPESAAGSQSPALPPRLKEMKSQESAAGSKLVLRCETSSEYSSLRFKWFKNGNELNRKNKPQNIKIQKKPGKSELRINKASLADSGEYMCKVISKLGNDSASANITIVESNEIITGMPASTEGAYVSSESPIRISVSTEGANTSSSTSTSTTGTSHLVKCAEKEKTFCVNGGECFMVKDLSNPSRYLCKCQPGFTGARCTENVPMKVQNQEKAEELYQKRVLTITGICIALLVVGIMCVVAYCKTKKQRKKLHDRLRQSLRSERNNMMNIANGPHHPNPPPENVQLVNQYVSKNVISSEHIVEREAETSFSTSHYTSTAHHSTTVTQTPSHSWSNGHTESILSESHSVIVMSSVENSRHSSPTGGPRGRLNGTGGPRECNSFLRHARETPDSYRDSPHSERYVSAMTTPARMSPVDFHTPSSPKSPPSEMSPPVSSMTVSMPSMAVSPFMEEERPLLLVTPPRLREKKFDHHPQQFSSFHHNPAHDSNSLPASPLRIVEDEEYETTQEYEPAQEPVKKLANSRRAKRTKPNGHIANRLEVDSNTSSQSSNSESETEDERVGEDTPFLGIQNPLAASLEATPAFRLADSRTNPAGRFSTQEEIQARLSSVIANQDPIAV
Neurogenic locus notch homolog protein 3 (Homo sapiens), sequence (Q9UM47 whole entry, looked up): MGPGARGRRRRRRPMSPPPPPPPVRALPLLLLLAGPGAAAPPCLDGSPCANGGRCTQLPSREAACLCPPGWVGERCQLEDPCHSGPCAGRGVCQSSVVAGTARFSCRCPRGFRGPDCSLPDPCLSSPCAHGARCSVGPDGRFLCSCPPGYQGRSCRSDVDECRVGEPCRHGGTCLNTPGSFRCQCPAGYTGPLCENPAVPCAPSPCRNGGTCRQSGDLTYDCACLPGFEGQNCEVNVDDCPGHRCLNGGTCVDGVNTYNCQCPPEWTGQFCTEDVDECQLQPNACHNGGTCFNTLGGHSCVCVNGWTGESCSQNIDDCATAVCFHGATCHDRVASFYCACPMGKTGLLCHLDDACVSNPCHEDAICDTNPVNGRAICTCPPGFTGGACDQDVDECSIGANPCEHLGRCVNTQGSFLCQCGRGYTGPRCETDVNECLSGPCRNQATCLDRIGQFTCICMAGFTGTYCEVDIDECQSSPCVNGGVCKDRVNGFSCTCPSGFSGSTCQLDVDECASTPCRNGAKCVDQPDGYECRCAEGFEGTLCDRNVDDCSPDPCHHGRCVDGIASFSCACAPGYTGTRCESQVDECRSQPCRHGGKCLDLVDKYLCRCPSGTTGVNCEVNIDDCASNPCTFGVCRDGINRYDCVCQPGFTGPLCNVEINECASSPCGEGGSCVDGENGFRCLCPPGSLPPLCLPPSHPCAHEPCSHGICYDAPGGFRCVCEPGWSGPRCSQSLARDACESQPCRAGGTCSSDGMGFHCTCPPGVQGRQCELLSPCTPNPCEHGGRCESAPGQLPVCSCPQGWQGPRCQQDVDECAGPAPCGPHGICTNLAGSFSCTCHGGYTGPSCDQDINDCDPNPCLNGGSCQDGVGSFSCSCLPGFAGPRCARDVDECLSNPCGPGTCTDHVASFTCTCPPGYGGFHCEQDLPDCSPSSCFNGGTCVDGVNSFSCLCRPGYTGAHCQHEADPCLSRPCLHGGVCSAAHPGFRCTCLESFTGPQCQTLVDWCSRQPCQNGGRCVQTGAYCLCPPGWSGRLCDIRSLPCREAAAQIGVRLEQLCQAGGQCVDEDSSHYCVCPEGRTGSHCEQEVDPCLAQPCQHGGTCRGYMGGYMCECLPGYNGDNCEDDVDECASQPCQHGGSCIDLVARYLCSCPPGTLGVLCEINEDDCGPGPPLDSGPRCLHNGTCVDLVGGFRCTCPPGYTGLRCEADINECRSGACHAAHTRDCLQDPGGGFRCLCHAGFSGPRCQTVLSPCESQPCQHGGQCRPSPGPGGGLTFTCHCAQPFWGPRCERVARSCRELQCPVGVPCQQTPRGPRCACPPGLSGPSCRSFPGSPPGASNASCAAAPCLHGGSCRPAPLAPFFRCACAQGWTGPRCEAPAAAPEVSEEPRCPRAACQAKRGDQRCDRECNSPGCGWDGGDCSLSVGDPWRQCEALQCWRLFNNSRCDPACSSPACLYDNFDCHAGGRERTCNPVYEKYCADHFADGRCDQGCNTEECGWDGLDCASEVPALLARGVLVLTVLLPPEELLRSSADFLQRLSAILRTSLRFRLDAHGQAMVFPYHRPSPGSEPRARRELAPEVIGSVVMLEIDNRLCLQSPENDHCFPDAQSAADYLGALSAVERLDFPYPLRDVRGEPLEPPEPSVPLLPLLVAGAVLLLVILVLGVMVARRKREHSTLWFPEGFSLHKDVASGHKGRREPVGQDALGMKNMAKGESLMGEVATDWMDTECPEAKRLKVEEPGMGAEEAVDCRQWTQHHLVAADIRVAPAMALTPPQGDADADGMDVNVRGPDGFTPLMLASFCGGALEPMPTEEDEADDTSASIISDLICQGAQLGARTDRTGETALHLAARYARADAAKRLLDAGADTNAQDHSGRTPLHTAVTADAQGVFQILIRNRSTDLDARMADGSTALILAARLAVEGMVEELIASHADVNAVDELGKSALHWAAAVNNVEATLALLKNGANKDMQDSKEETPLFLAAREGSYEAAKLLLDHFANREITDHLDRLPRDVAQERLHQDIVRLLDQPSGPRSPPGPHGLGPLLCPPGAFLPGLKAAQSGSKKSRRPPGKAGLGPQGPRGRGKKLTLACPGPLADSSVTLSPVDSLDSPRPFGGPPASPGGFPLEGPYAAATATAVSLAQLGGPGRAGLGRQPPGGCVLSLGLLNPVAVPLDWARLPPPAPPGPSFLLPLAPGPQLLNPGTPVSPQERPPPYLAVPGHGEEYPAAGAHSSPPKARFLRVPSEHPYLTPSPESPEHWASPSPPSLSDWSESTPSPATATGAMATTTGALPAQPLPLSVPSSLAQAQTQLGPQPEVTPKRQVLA

With `CCOC(=O)NN=C1C[C@@H](O)[C@@H](O)[C@@H]2[C@@H]3C(=O)N(Cc4ccccc4)C(=O)[C@@H]3CC[C@@H]12`, the composite z-score in assay [1] is -0.629; in assay [2], 0.0854; in [3] it was -0.202; in [4], 0.295; in [5], 0.388; in assay [6] it was 0.318. The composite z-score in [7] was -0.026; in assay [9] it was -0.0089; in assay [10] it was -0.0391; in assay [11], 0.249; in assay [15] it was -0.572; in assay [17], -0.217. Moreover, the results for the composite z-score in assay [18], in [19] and in assay [20] were 0.406, 0.639 and -0.282, respectively. In addition, the z-score in assay [8] was -0.0833 (inactive); in [12] it was 0.872 (inactive); in [13], 0.117 (inactive); in [14], 0.552 (inactive); in assay [16], -1.68 (inactive).
In the case of `CC(C)=NO[C@@H](C)c1cc(-c2c(C)cc(C)cc2C)no1`, the composite z-score was 1.18 in assay [1]; -0.146 in assay [2]; -0.135 in assay [3]; 0.0794 in assay [4]; -0.243 in assay [5]; -0.0227 in assay [6]. For the same molecule, the composite z-score was -0.304 in assay [7]; -0.163 in [9]; 0.0854 in assay [10]; -0.389 in assay [11]; 0.168 in assay [15]; -0.122 in assay [17]. Moreover, the composite z-score in [18] is 0.412; in assay [19] it was -0.434; in [20] it was -0.101. Further, the z-score in assay [8] is 0.122 (inactive); in assay [12], -0.166 (inactive); in assay [13] it was -3.55 (inactive); in [14] it was -0.0423 (inactive); in assay [16] it was -0.272 (inactive).
For `CCCC[C@@H]1CN2[C@H](c3ccc(Br)cc3)[C@@H](C)CC[C@H]2C(=O)O1`, the composite z-score in assay [1] was -0.419 and -0.254; in [2], -0.309 and 0.41; in assay [3] it was -0.129 and -0.103; in assay [4] it was -0.0574 and -0.132; in [5] it was -0.118 and -0.134; in assay [6], 0.0412 and -0.139. Further, the composite z-score in assay [7] was -0.246 and -0.605; in [9] it was -0.0739 and -0.0224; in assay [10], 0.0264 and -0.0237; in [11] it was -0.214 and 0.499; in assay [15], -0.461 and -0.18; in assay [17] it was -0.234 and -0.145. For the same molecule, the composite z-score was 0.16 and 0.31 in assay [18]; -0.391 and -0.433 in assay [19]; -0.174 and -0.137 in assay [20]. Further, the z-score in assay [8] was -1.09 (inactive) and 0.204 (inactive); in assay [12] it was -0.156 (inactive) and -0.142 (inactive); in [13], -19.4 (active) and -17.4 (active); in assay [14], -0.269 (inactive) and -0.224 (inactive); in assay [16], 0.298 (inactive) and 0.24 (inactive).
On to `CC(C)C(=O)N[C@@H]1CCCN1C(=O)C=Cc1ccccc1`, for which the composite z-score in [1] is -0.46; in assay [2], 0.323; in assay [3] it was -0.0781; in assay [4], 0.405; in assay [5] it was 0.99; in [6] it was 0.208. Besides, the composite z-score in assay [7] was 1.07; in assay [9], 0.125; in assay [10], -0.0994; in [11], 0.731; in assay [15] it was 0.783; in assay [17], -0.14. In addition, the results for the composite z-score in [18], in assay [19] and in assay [20] were 0.783, 0.786 and 0.0289, respectively. Also, the z-score in assay [8] is -0.416 (inactive); in assay [12] it was -0.91 (inactive); in assay [13], -0.0986 (inactive); in assay [14] it was -0.307 (inactive); in assay [16], 1.03 (inactive).
In the case of `COc1ccc(COC(=O)NN=C2C[C@@H](O)[C@@H](O)[C@@H]3[C@@H]4C(=O)N(C(C)(C)C)C(=O)[C@@H]4CC[C@H]23)cc1`, the composite z-score in assay [1] was -0.494; in assay [2], 0.602; in assay [3], -0.0439; in assay [4], 0.799; in [5], 0.29; in assay [6] it was 1.46. For the same molecule, the composite z-score was 1.13 in assay [7]; 0.0715 in assay [9]; -0.13 in assay [10]; 1.28 in assay [11]; 2.14 in [15]; -0.277 in assay [17]. In addition, the composite z-score in assay [18] is 0.468; in [19], 0.469; in assay [20], -0.132. In addition, the z-score in [8] is -1.03 (inactive); in assay [12], -1.76 (inactive); in assay [13] it was -1.05 (inactive); in assay [14], -0.715 (inactive); in assay [16], -0.0531 (inactive).
Regarding `COC(=O)CC=C[C@@H](C)[C@@H](CO)NS(=O)(=O)c1ccc(C)cc1`, the composite z-score was -0.659 and -0.717 in assay [1]; 0.406 and 0.605 in [2]; -0.108 and -0.0656 in assay [3]; 0.242 and 0.526 in [4]; 0.157 and 0.444 in [5]; -0.386 and -0.0111 in assay [6]. For the same molecule, the composite z-score in assay [7] was 0.081 and 0.253; in assay [9], 0.544 and 0.35; in assay [10] it was -0.147 and 0.0505; in [11] it was -0.0055 and 0.604; in assay [15], 0.0736 and 1.26; in assay [17], -0.37 and -0.0533. The composite z-score was 0.598 and 0.856 in [18]; -0.15 and 0.745 in assay [19]; -0.118 and 0.0192 in [20]. For the same molecule, the z-score in [8] was 0.862 (inactive) and -1.81 (inactive); in assay [12] it was 0.102 (inactive) and 0.479 (inactive); in assay [13], -0.178 (inactive) and -0.491 (inactive); in assay [14] it was 0.218 (inactive) and -0.249 (inactive); in assay [16], -0.0928 (inactive) and 0.0226 (inactive).
With `CO[C@H]1COC(=O)CC=C[C@H](C)[C@H](OC)COC(=O)[C@@H](C)COC(=O)CC=C[C@@H]1C`, the composite z-score in [1] is -0.62 and -0.66; in assay [2] it was 0.767 and 1.26; in assay [3] it was -0.14 and -0.143; in [4] it was -0.0016 and 0.149; in [5] it was -0.178 and 0.182; in assay [6] it was -0.73 and -0.518. The composite z-score was -0.104 and 0.0825 in assay [7]; -0.0446 and -0.0435 in [9]; -0.261 and -0.0645 in assay [10]; 0.65 and 1.07 in [11]; -0.0624 and -0.0356 in [15]; -0.177 and -0.239 in [17]. In addition, the composite z-score is 0.74 and 1.2 in assay [18]; 0.327 and 0.287 in assay [19]; -0.143 and -0.103 in assay [20]. For the same molecule, the z-score in assay [8] is -0.407 (inactive) and -1.3 (inactive); in assay [12] it was -0.23 (inactive) and -0.132 (inactive); in assay [13], -0.121 (inactive) and -1.49 (inactive); in assay [14], -0.324 (inactive) and -0.586 (inactive); in [16] it was 0.432 (inactive) and 0.839 (inactive).
As for `C[C@@H]1CN2[C@@H](CC[C@@H](C)[C@@H]2c2ccc(Br)cc2)C(=O)O1`, the composite z-score in assay [1] is -0.267 and -0.0033; in assay [2], -0.0199 and 0.174; in [3], -0.116 and -0.0583; in assay [4] it was 0.215 and 0.604; in assay [5] it was 0.275 and 0.18; in [6], -0.368 and 0.158. The composite z-score in assay [7] is -0.704 and -0.829; in [9] it was -0.145 and 0.0701; in [10], -0.0994 and -0.274; in assay [11] it was -0.477 and -0.0962; in assay [15], -0.625 and 0.0053; in assay [17], -0.166 and -0.18. For the same molecule, the composite z-score in assay [18] was 0.0137 and 0.546; in [19], -0.307 and -0.733; in assay [20], -0.111 and -0.154. The z-score was -0.735 (inactive) and -1.38 (inactive) in assay [8]; 0.327 (inactive) and -1.72 (inactive) in assay [12]; 0.398 (inactive) and -0.794 (inactive) in assay [13]; 1.74 (inactive) and -0.538 (inactive) in assay [14]; 0.0454 (inactive) and 0.082 (inactive) in assay [16].
